Laboratory results: PubChem BioAssay (NCATS)
Values without a mark were called inactive. Inconclusive results are not listed. A call without a number means that no potency is given here. Activity calls are given as the source filed them. Unless noted, the call rests on the fitted dose curve; in most records, active means well fitted curve in the direction sought with a large enough effect; inconclusive means small, poorly fitted or top-dose-only effect, or another doubt; inactive means no such curve, though single readings can be large; an effect the other way counts as inactive or inconclusive.

Experiments:
[1] = Cell Viability - BJ (AID 421; calls by dose curve;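 further: potency means the concentration at half of the fitted maximal effect; cells exposed to compound for 40 hours at 37 °C before readout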); details: BJ fibroblast viability, qHTS
In short: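 Normal human BJ foreskin fibroblasts, 1500/well in complete medium, treated 40 hr at 37 °C. Cellular ATP by CellTiter-Glo luminescence; normalized to DMSO and 100 uM tamoxifen, AC50 from Hill fit.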

[2] = Cell Viability - Jurkat (AID 426;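 active means dose-dependent loss of cell ATP signal giving a full or clear fitted curve, ranked by lower potency value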; further: potency means the concentration at half of the fitted maximal effect); details: qHTS
In short: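 Cells of the human T-cell leukemia line Jurkat (E6-1) are seeded at 5000 per well, treated with compound across a concentration range for 40 hours at 37 °C, then lysed with CellTiter-Glo; luminescence reports ATP.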

[3] = Cell Viability - Hek293 (AID 427;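 active means compounds whose dose-response curve shows a full or clear partial loss of cell viability, called from curve shape rather than a numeric limit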;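 further: potency means the concentration at half of the fitted maximal effect; cells exposed to compound for 40 hours at 37 °C before reading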); details: qHTS
In short: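 HEK293 cells in complete medium were exposed to compound for 40 hr at 37 °C, then cellular ATP was read by CellTiter-Glo luminescence. Data were normalized to DMSO (basal) and 100 uM tamoxifen (100% inhibition), and AC50 came from Hill fits.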

[4] = Cell Viability - HepG2 (AID 433; calls by dose curve;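 further: potency means the concentration at half of the fitted maximal effect; potency for ATP loss meaning cytotoxicity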); details: qHTS
In short: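 Cytotoxicity read as ATP loss (CellTiter-Glo luminescence) after 40 hr compound exposure of HepG2, 1500 cells/well, 37 °C. AC50 by Hill equation; 0% set by DMSO, 100% inhibition by 100 uM tamoxifen.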

[5] = Cell Viability - MRC5 (AID 434; calls by dose curve;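 further: potency means the concentration at half of the fitted maximal effect; potency reflects cytotoxicity seen as loss of intracellular ATP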); details: MRC5 lung fibroblast viability, qHTS
In short: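 AC50 values come from Hill-equation fits of intracellular ATP loss, measured by CellTiter-Glo luminescence. Normal lung fibroblasts (MRC5) had 40 hr compound treatment at 37 C, normalized between DMSO and 100 uM tamoxifen.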

[6] = Cell Viability - SK-N-SH (AID 435; calls by dose curve; further: potency means the concentration at half of the fitted maximal effect); details: SK-N-SH neuroblastoma cell viability qHTS
In short: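 qHTS cytotoxicity: CellTiter-Glo ATP luminescence after 40 h compound exposure of human neuroblastoma SK-N-SH cells at 37 °C. AC50 derived by Hill-equation fitting, with DMSO as basal and 100 uM tamoxifen as full inhibition.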

[7] = target: Mitogen-activated protein kinase 10 (Mus musculus) (UniProt Q61831); assay: JNK3 AlphaScreen Assay (AID 530; active means well fitted curve in either direction with a large enough effect, not every such curve was filed as active;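 further: kinase came from lysate of stimulated human HepG2 cells; signal reports phosphorylation of biotinylated GST-cJun 1-79 at Ser73 with 10 µM ATP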); details: JNK3 lysate, c-Jun phosphorylation; series mostly up to 57.1 µM
In short: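 qHTS titrations with 15 min compound pre-incubation before adding ATP (10 uM final). Read-out: AlphaScreen of Ser73-phosphorylated biotin-GST-cJun using HepG2 lysate JNK3 activated by IL-1β and TNFα.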

[8] = Cell Viability - NIH 3T3 (AID 541); details: NIH 3T3 cell viability, qHTS; activity change, negative = cytotoxicity: at 92.2 µM (top of the series); further: nearly all actives have a fitted effect of over 25% in size; further: potency means the concentration at half of the fitted maximal effect
In short: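 Cells seeded at 1000/well, rested 5 hr at 37 °C, then dosed and incubated 40 hr at 37 °C. CellTiter-Glo added, 20 min room temperature, luminescence read. AC50 by Hill fit.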

[9] = Cell Viability - HUV-EC-C (AID 542); details: HUV-EC-C endothelial cell viability, qHTS; series mostly up to 92.2 µM; further: nearly all actives have a fitted effect of over 35% in size
In short: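 Cells were seeded at 1000 per well and incubated 5 hr at 37 °C before compound addition. After 40 hr at 37 °C, CellTiter-Glo reagent was added for 20 min and luminescence read. AC50 values came from Hill-equation modelling.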

[10] = Cell Viability - H-4-II-E (AID 543); details: H-4-II-E rat hepatoma viability; series mostly up to 92.2 µM; further: nearly all actives have a fitted effect of over 35% in size
In short: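 Cells seeded at 1500 per well and rested 5 hr; compounds added; 40 hr incubation at 37 °C; CellTiter-Glo added, 20 min at room temperature; luminescence read. Hill-equation fits gave AC50.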

[11] = Cell Viability - SH-SY5Y (AID 544); details: SH-SY5Y neuroblastoma cell viability; viability change, negative = cytotoxic: at 92.2 µM (top of the series); further: nearly all actives have a fitted effect of over 55% in size
In short: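 Cells were plated at 1500 per well and allowed 5 hr at 37 °C. Compounds were added across a concentration range and incubated 40 hr at 37 °C. CellTiter-Glo was added for 20 min at room temperature before luminescence reading.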

[12] = Cell Viability - Renal Proximal Tubule (AID 545); details: renal proximal tubule cells viability, primary cells of rat origin; series mostly up to 91.7 µM; further: nearly all actives have a fitted effect of over 40% in size
In short: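 Viability taken as intracellular ATP (CellTiter-Glo luminescence) after 40 hr, 37 °C compound treatment of primary proximal tubule cells from rat kidney, 1000 cells/well; Hill-equation fits of qHTS concentration-response data gave AC50.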

[13] = Cell Viability - Mesenchymal (AID 546); details: mesenchymal cells viability, qHTS; series mostly up to 91.7 µM;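 further: cells exposed to compound for 40 hours before reading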
In short: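 CellTiter-Glo luminescence (intracellular ATP, 20 min room temperature) after 40 hr compound exposure at 37 °C of 1000 glomerulus-derived human kidney mesenchymal cells/well; AC50 values obtained by fitting qHTS concentration-response data to the Hill equation.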

[14] = Cellular Toxicity (caspase-3) Jurkat (AID 655); details: Jurkat caspase-3 activation, luminescence; caspase-3 activation: at 92.2 µM (top of the series), DMSO = 0%, tamoxifen = 100%;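 further: cells exposed to compound for 16 h at 37 °C before reading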
In short: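 Luminescent Caspase-Glo 3/7 read-out (20 min, room temperature) after 16 h compound treatment at 37 C of 5000 Jurkat cells per well. AC50 derived by Hill-equation fitting, scaled between DMSO basal and 100 uM tamoxifen stimulation.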

[15] = Cellular Toxicity (caspase-3) HUV-EC-C (AID 656); details: HUV-EC-C cells, caspase-3 activation (apoptosis), vehicle = 0, 100 µM tamoxifen = 100%; series mostly up to 92.2 µM
In short: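 Luminescent Caspase-Glo 3/7 readout after 16 h, 37 °C compound exposure of HUV-EC-C endothelial cells, 1000 per well, complete medium. AC50 derived by Hill fitting, with DMSO as baseline and 100 uM tamoxifen as full activation.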

[16] = Cellular Toxicity (caspase-3) SHSY5Y (AID 657); details: SH-SY5Y caspase-3 activation, DMSO zero, 10 µM staurosporine = 100%; series mostly up to 91.7 µM
In short: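 Luminescent Caspase-Glo 3/7 read-out, 1 hr room temperature, follows 16 hours of compound treatment of SH-SY5Y cells at 37 °C. Normalization: DMSO basal, 10 uM staurosporine as 100%; AC50 values from Hill-equation concentration-response fits.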

[17] = Cellular Toxicity (caspase-3) BJ (AID 658); details: BJ fibroblasts, luminescence, normalized: DMSO 0%, staurosporine 100%; series mostly up to 91.7 µM
In short: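 Caspase-Glo 3/7 luminescence, read 1 hr after reagent at room temperature, in normal BJ fibroblasts exposed 16 hours at 37 °C. AC50 values from Hill-equation concentration-response, scaled between DMSO basal and 10 uM staurosporine as 100%.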

[18] = Cellular Toxicity (caspase-3) MRC-5 (AID 659); details: MRC-5 cells, luminescence, normalized: DMSO 0%, 10 µM staurosporine 100%; series mostly up to 91.7 µM
In short: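 Luminescent Caspase-Glo 3/7 read-out (1 h, room temperature) after a 16 h, 37 °C compound exposure of MRC-5 lung fibroblasts at 1500 cells/well. Concentration-response AC50 from Hill equation; 0% DMSO, 100% 10 uM staurosporine.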

[19] = Cell Viability - N2a (AID 540); details: N2a mouse neuroblastoma cell viability; activity change, negative = cytotoxicity: at 92.2 µM (top of the series); further: nearly all actives have a fitted effect of over 45% in size
In short: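 Cytotoxicity was scored as loss of cellular ATP in N2a cells, a mouse neuroblastoma line. Compounds are applied in a qHTS concentration series for 40 hr at 37 °C.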

[20] = Cellular Toxicity (caspase-3) HepG2 (AID 654); details: HepG2 caspase-3 activation, luminescence; series mostly up to 92.2 µM;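 further: cells exposed to compound for 16 hours before reading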
In short: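 Caspase 3/7 activation in HepG2 is measured as rising luminescence after a 16 hr treatment at 37 °C. Values are scaled between DMSO basal and 100 uM tamoxifen, and AC50 is fitted with the Hill equation.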

Structure (SMILES)	Potency [1] [µM]	Potency [2] [µM]	Potency [3] [µM]	Potency [4] [µM]	Potency [5] [µM]	Potency [6] [µM]	outcome [7]	Potency [8]	Potency [9]	Potency [10]	Potency [11]	Potency [12]	Potency [13]	caspase-3 activation [14] [%]	outcome [15]	outcome [16]	outcome [17]	outcome [18]	activity change, negative = cytotoxicity [19] [%]	Potency [20]
Oc1cccc(Nc2ccccc2)c1	> 92	> 92	> 92	> 92	> 92	> 92	inactive	inactive	inactive	inactive	inactive	inactive	inactive	2.02	inactive	inactive	inactive	inactive	–	–
CCN(C(=O)N(CC)c1ccccc1)c1ccccc1	> 92	> 92	> 92	> 92	> 92	> 92	–	7.94 µM (active)	inactive	inactive	inactive	–	inactive	–	inactive	inactive	inactive	inactive	-13.7	–
CC(C)=CCl	> 92	> 92	> 92	> 92	> 92	> 92	inactive	–	–	–	–	inactive	inactive	-0.417	inactive	inactive	inactive	inactive	1.02	–
CCOCC(=O)O	> 92	> 92	> 92	> 92	> 92	> 92	inactive	inactive	inactive	inactive	inactive	inactive	inactive	–	inactive	inactive	inactive	–	–	inactive
COCCOC(=O)c1ccccc1C(=O)OCCOC	> 92	> 92	> 92	> 92	> 92	> 92	inactive	inactive	inactive	inactive	inactive	inactive	inactive	0.0969	inactive	inactive	inactive	inactive	–	inactive
CCCCC(CC)CNCC(CC)CCCC (configuration not stated)	> 92	> 92	> 92	> 92	> 92	> 92	–	inactive	inactive	inactive	–	inactive	inactive	1.24	inactive	inactive	–	–	-7.79	inactive
ON=C1CCCCC1	> 92	> 92	> 92	> 92	> 92	> 92	inactive	inactive	inactive	inactive	inactive	inactive	inactive	-0.266	inactive	inactive	inactive	inactive	–	inactive
C=C(C)C(=O)OCCCCCC	> 92	> 92	> 92	> 92	> 92	> 92	–	inactive	inactive	–	inactive	–	inactive	–	inactive	inactive	inactive	inactive	-2.36	inactive
CNC(=O)c1ccccc1	> 92	> 92	> 92	> 92	> 92	> 92	inactive	–	inactive	inactive	–	inactive	inactive	0.307	inactive	inactive	–	inactive	–	inactive
Cc1ccc2cccnc2c1	> 92	> 92	> 92	> 92	> 92	> 92	inactive	inactive	inactive	inactive	inactive	inactive	inactive	–	inactive	inactive	inactive	inactive	–	–
CC(C)CCOC(=O)/C=C/c1ccccc1	> 92	> 92	> 92	> 92	> 92	> 92	–	inactive	inactive	inactive	inactive	inactive	inactive	0.824	inactive	inactive	inactive	inactive	1.5	inactive
OC1CCCC1	> 92	> 92	> 92	> 92	> 92	> 92	–	inactive	inactive	inactive	inactive	inactive	inactive	–	inactive	inactive	inactive	inactive	-9.14	–
Cc1c(C(=O)O)cccc1[N+](=O)[O-]	> 92	> 92	> 92	> 92	> 92	> 92	inactive	–	inactive	inactive	inactive	inactive	inactive	1.11	inactive	inactive	inactive	–	–	inactive
